Results filed as inconclusive are left out. Entries that show only a call come without a potency. Activity calls are given as the source filed them. The call rests on the fitted dose curve; in most records, active means well fitted inhibition curve with a large enough effect; inconclusive means small, poorly fitted or top-dose-only effect; inactive means no such curve, though single readings can be large or run the other way.
Assay: HTS Assay for Allosteric Antagonists of the Human D2 Dopamine Receptor: Hit Validation in HTRF (AID 624455);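 further: stable D1 dopamine receptor cell line scored for blocking the D1 response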
Details: Cells stably expressing D1 dopamine receptor, inhibition mode; series mostly up to 46.1 µM
Procedure, shortened: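 Signal from an HTRF read-out in D1-expressing stable cells gave hit activity as inhibition of the D1 response.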
With `CC(COc1ccc(/C=C/c2ccccc2)cc1)[N+](C)(C)C` (centres undefined) the Potency was “inactive”. In the case of `c1ccc(-c2ccccn2)nc1`, the Potency is reported as “inactive”. In the case of `Fc1ccc(C(OCCCc2cnc[nH]2)c2ccc(F)cc2)cc1`, the Potency is reported as “inactive”. With `COc1cc2nc(N3CCN(C(=O)OCc4ccccc4)C(C(=O)NC(C)(C)C)C3)nc(N)c2cc1OC` (centres undefined) the Potency was “inactive”. With `O=C(O)CC1CC(c2ccccc2)=NO1` (centres undefined) the Potency was “inactive”. With `COc1cc(SC)ccc1C(=O)N1CCC(Cc2ccccc2)CC1` the Potency was “inactive”. In the case of `Cc1cc2c(cc1Cl)N(C(=O)Nc1ccc(Oc3cccnc3C)nc1)CC2`, the Potency is reported as “inactive”. In the case of `NCCNC(=O)c1ncsc1-c1cccc(F)c1`, the Potency is reported as “inactive”. With `Clc1ccc(N2CCN(Cc3cc4ccccn4n3)CC2)cc1` the Potency was “inactive”. With `CCCN(CC1CC1)c1nc(C)nc(Nc2c(Cl)cc(Cl)cc2Cl)c1Cl` the Potency was “inactive”. In the case of `O=c1[nH]c2cc([N+](=O)[O-])c([N+](=O)[O-])cc2[nH]c1=O`, the Potency is reported as “inactive”. With `CC(=O)SCC[N+](C)(C)C` the Potency was “inactive”. With `Cc1nc2sccn2c(=O)c1CCN1CCC(=C(c2ccccc2)c2ccc(F)cc2)CC1` the Potency was “inactive”. In the case of `CCOC(=O)C1=C(C)NC(C)=C(C(=O)OCC)C1c1c(F)c(F)c(F)c(F)c1F`, the Potency is reported as “inactive”. For `O=Nc1ccc2oc(=O)ccc2c1`, the Potency was “inactive”. With `CCCCN1CCC(n2c(=O)[nH]c3ccccc32)CC1` the Potency was “inactive”. For `Cc1cc(NC2CCCCC2)nc(-n2nc(C)cc2C)n1`, the Potency was “inactive”. In the case of `Nc1ncnc2c1ncn2[C@@H]1O[C@H](COP(=O)(O)CP(=O)(O)OP(=O)(O)O)[C@@H](O)[C@H]1O`, the Potency is reported as “inactive”. In the case of `COc1cccc(OC)c1OCCNCC1COc2ccccc2O1` (centres undefined), the Potency is reported as 92 nM (active).

From PubChem BioAssay (NCATS)
Potency means the concentration at half of the fitted maximal effect.
